Where “and” joins values, the source holds several entries; their conditions need not be identical. Equal entries are not always repeated. Values without a mark were called inactive. Inconclusive results are not listed. A call without a number means that no potency is given here. Calls of active or inactive are those of the source. Calls follow the shape of the dose curve; as a rule, active = well fitted curve in the direction sought with a large enough effect in the repeat runs; inconclusive = weak or mixed curves; inactive = no such curve, though single readings can be large; an effect the other way counts as inactive or inconclusive.
How the values were obtained:
[1] = qHTS RealTime-Glo MT Cell Viability Assay in HEK293 cells - 16 hour (AID 1224872); conditions: RealTime-Glo luminescence; series mostly up to 76.8 µM; also: nearly all actives have a fitted effect of over 50% in size; also: potency is read from the fitted curve at half-maximal effect; as to activity change, negative = cytotoxicity: top concentration of the series differs between compounds
Summary of the method: (§1)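 Homogeneous bioluminescent viability format in HEK293 cells (600 cells/well). Following 5 h at 37 C/5% CO2, 23 nL compound was pintooled; the signal was measured repeatedly during 40 h incubation.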

[2] = qHTS RealTime-Glo MT Cell Viability Assay in HepG2 cells - 8 hour (AID 1224873); conditions: RealTime-Glo luminescence; series mostly up to 76.8 µM; also: nearly all actives have a fitted effect of over 55% in size; also: potency is read from the fitted curve at half-maximal effect
Summary of the method: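 Real-time viability: cells seeded at 600 per well together with NanoLuc and cell-permeant prosubstrate, compounds added after 5 h incubation. Luminescence tracked at 0, 8, 16, 24, 32 and 40 h of exposure.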

[3] = qHTS RealTime-Glo MT Cell Viability Assay in HEK293 cells - 40 hour (AID 1224874); conditions: RealTime-Glo luminescence; max response: active compounds read low; also: nearly all actives have a fitted effect of over 50% in size; also: potency is read from the fitted curve at half-maximal effect
Summary of the method: (§2)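 Kinetic, non-lysing viability readout. Seed HEK293 (600/well) with reagent, incubate 5 h at 37 C/5% CO2, pin 23 nL compound in DMSO, incubate at 37 C, read luminescence at 0, 8, 16, 24, 32, 40 h.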

[4] = A CellTox Green Cytotoxicity Assay to monitor cytotoxicity in HEK293 cells - 24 hour (AID 1224875); conditions: CellTox Green fluorescence; series mostly up to 76.8 µM; also: nearly all actives have a fitted effect of over 45% in size; also: potency is read from the fitted curve at half-maximal effect
Summary of the method: (§3)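 Real-time, in one plate: 600 HEK293 cells/well with dead-cell DNA dye, pinned compound after 5 h, 37 C incubation over 40 h; viable cells give no appreciable fluorescence.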

[5] = A CellTox Green Cytotoxicity Assay to monitor cytotoxicity in HepG2 cells - 16 hour (AID 1224876); conditions: CellTox Green fluorescence; series mostly up to 76.8 µM; also: nearly all actives have a fitted effect of over 45% in size
Summary of the method: (§4)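 Cytotoxicity was tracked as dead-cell DNA fluorescence in HepG2 cells treated with test compounds at 37 C; each time-point value comes from one kinetic series spanning 0, 8, 16, 24, 32 and 40 h.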

[6] = qHTS RealTime-Glo MT Cell Viability Assay in HepG2 cells - 32 hour (AID 1224877); conditions: RealTime-Glo luminescence; series mostly up to 76.8 µM; also: nearly all actives have a fitted effect of over 55% in size; also: potency is read from the fitted curve at half-maximal effect
Summary of the method: (§5)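 Cell number in HepG2 cultures estimated from NanoLuc luminescence generated by metabolic reduction of a prosubstrate by living cells. The homogeneous, nonlytic format allowed repeated reads at 0, 8, 16, 24, 32 and 40 h of compound exposure.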

[7] = A CellTox Green Cytotoxicity Assay to monitor cytotoxicity in HepG2 cells - 24 hour (AID 1224878); conditions: CellTox Green fluorescence; series mostly up to 76.8 µM; also: nearly all actives have a fitted effect of over 45% in size; also: potency is read from the fitted curve at half-maximal effect
Summary of the method: as §4

[8] = qHTS RealTime-Glo MT Cell Viability Assay in HEK293 cells - 0 hour (AID 1224880); conditions: RealTime-Glo luminescence; series mostly up to 76.8 µM; also: top concentration of the series differs between compounds; nearly all actives have a fitted effect of over 45% in size
Summary of the method: as §2

[9] = A CellTox Green Cytotoxicity Assay to monitor cytotoxicity in HEK293 cells - 32 hour (AID 1224881); conditions: CellTox Green fluorescence; series mostly up to 76.8 µM; also: nearly all actives have a fitted effect of over 40% in size; also: potency is read from the fitted curve at half-maximal effect
Summary of the method: as §3

[10] = A CellTox Green Cytotoxicity Assay to monitor cytotoxicity in HepG2 cells - 0 hour (AID 1224882); conditions: CellTox Green fluorescence; series mostly up to 76.8 µM; also: nearly all actives have a fitted effect of over 35% in size
Summary of the method: as §4

[11] = A CellTox Green Cytotoxicity Assay to monitor cytotoxicity in HepG2 cells - 32 hour (AID 1224883); conditions: CellTox Green fluorescence; series mostly up to 76.8 µM; also: nearly all actives have a fitted effect of over 50% in size; also: potency is read from the fitted curve at half-maximal effect
Summary of the method: as §4

[12] = qHTS RealTime-Glo MT Cell Viability Assay in HepG2 cells - 16 hour (AID 1224885); conditions: RealTime-Glo luminescence; series mostly up to 76.8 µM; also: nearly all actives have a fitted effect of over 50% in size; also: potency is read from the fitted curve at half-maximal effect
Summary of the method: as §5

[13] = qHTS RealTime-Glo MT Cell Viability Assay in HEK293 cells - 24 hour (AID 1224886); conditions: RealTime-Glo luminescence; series mostly up to 76.8 µM; also: nearly all actives have a fitted effect of over 50% in size; also: potency is read from the fitted curve at half-maximal effect; as to activity change, negative = cytotoxicity: top concentration of the series differs between compounds
Summary of the method: as §1

[14] = qHTS RealTime-Glo MT Cell Viability Assay in HEK293 cells - 8 hour (AID 1224887); conditions: RealTime-Glo luminescence; series mostly up to 76.8 µM; also: nearly all actives have a fitted effect of over 50% in size; also: potency is read from the fitted curve at half-maximal effect; as to activity change, negative = cytotoxicity: top concentration of the series differs between compounds
Summary of the method: as §2

[15] = qHTS RealTime-Glo MT Cell Viability Assay in HepG2 cells - 0 hour (AID 1224889); conditions: RealTime-Glo luminescence; series mostly up to 76.8 µM; also: nearly all actives have a fitted effect of over 50% in size
Summary of the method: as §5

[16] = A CellTox Green Cytotoxicity Assay to monitor cytotoxicity in HEK293 cells - 40 hour (AID 1224871); conditions: CellTox Green fluorescence; series mostly up to 76.8 µM; also: nearly all actives have a fitted effect of over 45% in size; also: potency is read from the fitted curve at half-maximal effect
Summary of the method: as §3

[17] = A CellTox Green Cytotoxicity Assay to monitor cytotoxicity in HepG2 cells - 40 hour (AID 1224879); conditions: CellTox Green fluorescence; series mostly up to 76.8 µM; also: nearly all actives have a fitted effect of over 40% in size; also: potency is read from the fitted curve at half-maximal effect
Summary of the method: as §4

[18] = A CellTox Green Cytotoxicity Assay to monitor cytotoxicity in HEK293 cells - 16 hour (AID 1224888); conditions: CellTox Green fluorescence; series mostly up to 76.8 µM; also: nearly all actives have a fitted effect of over 35% in size; also: potency is read from the fitted curve at half-maximal effect
Summary of the method: as §3

[19] = A CellTox Green Cytotoxicity Assay to monitor cytotoxicity in HEK293 cells - 8 hour (AID 1224884); conditions: CellTox Green fluorescence; series mostly up to 76.8 µM; also: nearly all actives have a fitted effect of over 35% in size; also: potency is read from the fitted curve at half-maximal effect
Summary of the method: as §3

CC(Cl)C(Cl)Cl (configuration not stated)
Potency [1]: inactive | Potency [2]: inactive | max response [3]: -7.3% | Potency [4]: 42.9 µM (active) | Potency [5]: inactive | Potency [6]: inactive | Potency [7]: inactive | Potency [8]: inactive | Potency [9]: 48.2 µM (active) | Potency [10]: inactive | Potency [11]: inactive | Potency [12]: inactive | Potency [13]: inactive | Potency [14]: inactive | Potency [15]: inactive

C=CC(=C)CCCC(C)(C)OC(C)=O
Potency [16]: inactive | Potency [1]: inactive | Potency [2]: inactive | max response [3]: -7.82% | Potency [4]: inactive | Potency [6]: inactive | Potency [7]: inactive | Potency [17]: inactive | Potency [8]: inactive | Potency [9]: inactive | Potency [10]: inactive | Potency [11]: inactive | Potency [12]: inactive | Potency [13]: inactive | Potency [14]: inactive | Potency [18]: inactive

CN1Cc2cc(C(=O)N3CCC(C4CCNCC4)CC3)ccc2N[C@@H](CC(=O)O)C1=O
Potency [16]: inactive | Potency [1]: inactive | Potency [2]: inactive | max response [3]: 0.441% | Potency [4]: inactive | Potency [5]: inactive | Potency [6]: inactive | Potency [7]: inactive | Potency [17]: inactive | Potency [8]: inactive | Potency [9]: inactive | Potency [11]: inactive | Potency [19]: inactive | Potency [12]: inactive | Potency [13]: inactive | Potency [14]: inactive | Potency [18]: inactive | Potency [15]: inactive

CC(C)(C)CC(C)(C)c1ccc(OCCO)cc1
Potency [16]: 48.7 µM (active) | Potency [1]: 6.88 µM (active) | Potency [2]: inactive | Potency [3]: 4.87 µM (active) | Potency [5]: inactive | Potency [6]: inactive | Potency [7]: inactive | Potency [17]: inactive | Potency [8]: inactive | Potency [9]: 54.6 µM (active) | Potency [11]: inactive | Potency [12]: inactive | Potency [13]: 5.46 µM (active) | Potency [14]: 7.72 µM (active)

COC(=O)c1cc(S(N)(=O)=O)ccc1OC
Potency [16]: inactive | Potency [1]: inactive | Potency [2]: inactive | max response [3]: 7.1% | Potency [4]: inactive | Potency [6]: inactive | Potency [7]: inactive | Potency [17]: inactive | Potency [8]: inactive | Potency [9]: inactive | Potency [11]: inactive | Potency [19]: inactive | Potency [12]: inactive | Potency [13]: inactive | Potency [14]: inactive | Potency [18]: inactive

NC(=O)N(O)[C@@H]1COc2cc(OCc3ccccc3)ccc21
Potency [16]: inactive | Potency [1]: inactive | Potency [2]: inactive | Potency [4]: inactive | Potency [5]: inactive | Potency [6]: inactive | Potency [8]: inactive | Potency [9]: inactive | Potency [19]: inactive | Potency [12]: inactive | Potency [13]: inactive | Potency [14]: inactive | Potency [18]: inactive | Potency [15]: inactive

CCCCCCCCCCCCCCCCBr
cytotoxicity increase [16]: -0.351% [at 15.8 µM] | activity change, negative = cytotoxicity [1]: 6.53% [at 15.8 µM] | viability change, negative = cytotoxic [2]: 2.68% [at 15.8 µM] | max response [3]: 4.08% | activity change [4]: 2.71% [at 15.8 µM, active compounds read high] | cytotoxicity increase [5]: -3.1% [at 15.8 µM] | activity change, negative = cytotoxic [6]: 2.91% [at 15.8 µM] | cytotoxicity [7]: -6.35% [at 15.8 µM] | cytotoxicity increase [17]: -7.84% [at 15.8 µM] | activity change, negative = cytotoxicity [8]: 6.45% [at 15.8 µM] | cytotoxicity increase [9]: 0.813% [at 15.8 µM] | cytotoxicity increase [11]: -8.22% [at 15.8 µM] | activity change, negative = cytotoxic [12]: 2.39% [at 15.8 µM] | activity change, negative = cytotoxicity [13]: 6% [at 15.8 µM] | activity change, negative = cytotoxicity [14]: 3.99% [at 15.8 µM]

COCc1c(C(C)C)nc(C(C)C)c(/C=C/[C@@H](O)C[C@@H](O)CC(=O)O)c1-c1ccc(F)cc1
Potency [16]: inactive | Potency [4]: inactive | Potency [5]: inactive | Potency [7]: 301 nM (active) and 4.32 µM (active) | Potency [17]: 379 nM (active) and 4.84 µM (active) | Potency [9]: inactive | Potency [10]: inactive | Potency [11]: 338 nM (active) and 4.84 µM (active) | Potency [19]: inactive | Potency [18]: inactive

Nc1nc(Cl)nc2c1ncn2[C@@H]1O[C@H](CO)[C@@H](O)[C@@H]1F
Potency [16]: inactive | Potency [2]: inactive | Potency [3]: 4.25 µM (active) | Potency [4]: inactive | Potency [5]: inactive | Potency [6]: inactive | Potency [7]: inactive | Potency [8]: inactive | Potency [9]: inactive | Potency [10]: inactive | Potency [11]: inactive | Potency [19]: inactive | Potency [12]: inactive | Potency [13]: 4.77 µM (active) | Potency [14]: inactive | Potency [15]: inactive

O=C(CS)OCCOC(=O)CS
Potency [16]: inactive | Potency [1]: inactive | Potency [2]: inactive | max response [3]: 0.141% | Potency [4]: inactive | Potency [6]: inactive | Potency [7]: inactive | Potency [17]: inactive | Potency [8]: inactive | Potency [9]: inactive | Potency [10]: inactive | Potency [11]: inactive | Potency [19]: inactive | Potency [12]: inactive | Potency [14]: inactive | Potency [15]: inactive

CCCCCCCCCCCCCCC[C@H](O)[C@@H](N)CO
Potency [16]: 23.9 µM (active) | Potency [1]: 21.3 µM (active) | Potency [3]: 26.8 µM (active) | Potency [4]: 21.3 µM (active) | Potency [6]: 26.8 µM (active) | Potency [7]: 26.8 µM (active) | Potency [17]: 26.8 µM (active) | Potency [8]: inactive | Potency [9]: 21.3 µM (active) | Potency [11]: 26.8 µM (active) | Potency [19]: 23.9 µM (active) | Potency [13]: 21.3 µM (active) | Potency [14]: 23.9 µM (active) | Potency [18]: 21.3 µM (active) | Potency [15]: inactive

Oc1ccc(Nc2ccccc2)cc1
Potency [1]: 19.5 µM (active) | Potency [3]: 19.5 µM (active) | Potency [5]: inactive | Potency [6]: inactive | Potency [7]: inactive | Potency [17]: inactive | Potency [10]: inactive | Potency [11]: inactive | Potency [19]: inactive | Potency [14]: 17.4 µM (active) | Potency [18]: inactive

CCC(Cc1ccccc1)(C(=O)c1ccc(N2CCOCC2)cc1)N(C)C (configuration not stated)
Potency [2]: inactive | Potency [4]: inactive | Potency [6]: inactive | Potency [7]: inactive | Potency [17]: inactive | Potency [8]: inactive | Potency [9]: inactive | Potency [10]: inactive | Potency [11]: inactive | Potency [12]: inactive | Potency [18]: inactive | Potency [15]: inactive

CCOC(=O)c1ccccc1OC
Potency [16]: inactive | Potency [1]: inactive | Potency [2]: inactive | max response [3]: -4.86% | Potency [4]: inactive | Potency [6]: inactive | Potency [7]: inactive | Potency [17]: inactive | Potency [8]: inactive | Potency [9]: inactive | Potency [10]: inactive | Potency [11]: inactive | Potency [19]: inactive | Potency [12]: inactive | Potency [14]: inactive | Potency [18]: inactive | Potency [15]: inactive

CCOC(=O)[C@@H](C)Oc1ccc(Oc2nc3ccc(Cl)cc3o2)cc1
Potency [16]: inactive | Potency [1]: 21.9 µM (active) | Potency [2]: 7.76 µM (active) | Potency [3]: 21.9 µM (active) | Potency [4]: inactive | Potency [5]: inactive | Potency [7]: inactive | Potency [17]: inactive | Potency [8]: inactive | Potency [9]: inactive | Potency [10]: inactive | Potency [11]: inactive | Potency [19]: inactive | Potency [12]: 8.71 µM (active) | Potency [14]: 21.9 µM (active) | Potency [18]: inactive | Potency [15]: inactive
